This is an account of results in PubChem BioAssay (NCATS).

The target in assay [1] is Cytochrome P450 1A2 (Homo sapiens) (UniProt P05177). Description: p450-cyp1a2 (AID 410; calls by dose curve; also: potency is read from the fitted curve at half-maximal effect;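 as to activity change, negative = inhibition: -100% = full effect of reference inhibitor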). The gist of the method: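 20nM CYP1A2 with 100uM Luciferin-ME (at Km) in 100mM KPO4; compound preincubated 10 min, NADPH regeneration added, 60 min at room temperature. Luciferin quantified by luminescence after detection reagent; normalized to 57 uM furafylline.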
Assay [2] addresses Glucocorticoid receptor (Homo sapiens) (UniProt P04150). Description: GR-GFP Redistribution (AID 450;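 active = compounds whose dose series gives a full or clear partial fitted curve of increased nuclear translocation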; also: potency is read from the fitted curve at half-maximal effect). As to conditions: U2OS GR-GFP nuclear translocation, laser cytometry, 2 h.
For assay [3] the target is unchanged. The assay can be described thus: GR-EFC Redistribution (AID 451; calls by dose curve; also: potency is read from the fitted curve at half-maximal effect). Conditions: CHO-K1 GR-EFC translocation, beta-gal luminescence, 2 h. An outline of the steps: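 CHO-K1 cells expressing nuclear EA and GR-ED fragments of b-gal; compounds titrated up to 46 uM final, 2 h at 37 C. GR nuclear translocation read as complemented b-gal luminescence after 1 h RT detection.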

Assay [4] has as its target Mitogen-activated protein kinase 10 (Mus musculus) (UniProt Q61831). The assay can be described thus: JNK3 AlphaScreen Assay (AID 530; active = well fitted curve in either direction with a large enough effect, not every such curve was filed as active;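 also: kinase came from lysate of stimulated human HepG2 cells; signal reports phosphorylation of biotinylated GST-cJun 1-79 at Ser73 with 10 µM ATP; % is scaled to controls: 0 for no effect and ±100 for the full control effect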). The gist of the method:
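Pre-activated (IL-1β/TNFα) JNK3 in HepG2 lysates phosphorylates biotin-GST-cJun(1-79), 10 uM ATP; anti-phospho-cJun(Ser73) AlphaScreen read at room temperature, pH 7.6 Tris buffer. Compounds pre-incubated 15 min as titrations.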
In general terms: In Alpha technology, singlet oxygen from a donor bead excites a nearby acceptor bead.

In assay [5] the target is Cytochrome P450 2C9 (Homo sapiens) (UniProt P11712). The assay can be described thus: qHTS Assay for Inhibitors and Substrates of Cytochrome P450 2C9 (AID 883). Also: nearly all actives have a fitted effect of over 60% in size. Also: potency is read from the fitted curve at half-maximal effect. The gist of the method: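 Signal: luciferase luminescence reporting luciferin produced by CYP2C9. Conditions: 10nM enzyme, Luciferin-H 100uM at KM, 25mM KPO4, 37C, 60 min NADPH-driven reaction. Reference: 57uM sulphaphenazole as 100% inhibition.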

Assay [6] is described as follows: qHTS Assay for Identification of Small Molecule Agonists for Hypoxia Response Element Signaling Pathway (AID 914; active = well fitted activation curve with a large enough effect in the signal ratio, with a control signal flat, not every such curve was filed as active; the % refers to the signal ratio; also: potency is read from the fitted curve at half-maximal effect). Conditions: ME-180 HRE-bla reporter, beta-lactamase ratio, CoCl2, 17 h; activation: stronger effect = higher value. The gist of the method: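 ME-180 cells carrying an HRE-driven beta-lactamase reporter were treated with compounds in a titration series plus an EC50 level of CoCl2 for 17 h at 37 degrees Celsius; CCF4 readout as the 460nm/530nm ratio gave AC50 values.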

In assay [7] the target is Dual specificity protein kinase CLK4 (Homo sapiens) (UniProt Q9HAZ1). The assay can be described thus: qHTS Assay for Inhibitors of CDC-like Kinase 4 (Kinase-Glo Assay) (AID 1770). Also: nearly all actives have a fitted effect of over 65% in size. Also: potency is read from the fitted curve at half-maximal effect. The gist of the method: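 Readout: Kinase-Glo luminescence from ATP left after a 4.5 h room-temperature reaction of 25 nM Clk4 with 100 uM RS peptide and 1 uM ATP (final). Buffer: 25 mM Tris pH 7.5, 10 mM MgCl2.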
(In general: In qHTS, concentration-response curves come from the screen itself.)

Assay [8] has the same target. The assay can be described thus: qHTS Assay for Inhibitors of CDC-like Kinase 4 (ADP-Glo Assay) (AID 1771). Also: nearly all actives have a fitted effect of over 70% in size. Also: potency is read from the fitted curve at half-maximal effect. An outline of the steps: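 25 nM Clk4 with 100 uM RS repeat peptide and 1 uM ATP (final) in buffer with 2 mM MgCl2, 0.5 mM EGTA, 2.5 mM DTT, 0.01% Triton X-100; 1 h at room temperature; ADP-Glo luminescence for ADP formed.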
Assay [9] has the same target. Description: qHTS Assay for Inhibitors of CDC-like Kinase 4 (ADP-FP Assay) (AID 1795). Also: nearly all actives have a fitted effect of over 60% in size. Also: potency is read from the fitted curve at half-maximal effect. The gist of the method:
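FP readout: Orange Transcreener ADP2 tracer (4 nM) plus ADP antibody, read after 30 min at room temperature. Kinase step: 6.25 nM Clk4, 100 uM RS peptide, 1 uM ATP, pH 7.5, 1 h.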

Assay [10] deals with Ubiquitin carboxyl-terminal hydrolase 1 (Homo sapiens) (UniProt O94782). The assay can be described thus: Inhibitors of USP1/UAF1: Pilot qHTS (AID 504865).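 Also: rhodamine fluorescence freed from ubiquitin-rhodamine substrate followed over time; top concentration of the series differs between compounds; % is scaled to controls: 0 for no effect and ±100 for the full control effect; nearly all actives have a fitted effect of over 35% in size.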 The gist of the method: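 1nM USP1/UAF1 + cpd, 15 min RT; start w/ Ub-Rho 150nM final; kinetic FL 480/540 nm, 6 reads q60 s. Buffer 50mM HEPES pH 7.8, 0.5mM EDTA, 1mM TCEP, 0.01% Tween-20, 0.1 mg/ml BSA.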
A short description of assay [11]: Primary qHTS for small molecule stabilizers of the endoplasmic reticulum resident proteome: Secreted ER Calcium Modulated Protein (SERCaMP) assay (AID 1508630). Also: % is scaled to controls: 0 for no effect and ±100 for the full control effect. An outline of the steps:
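GLuc-SERCaMP-expressing SH-SY5Y cells, pretreated 16 h with compound, are challenged with thapsigargin to empty ER calcium stores; after 4 h, coelenterazine is added directly to the medium and luminescence is imaged.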

For assay [12], the target named is Lysosomal acid glucosylceramidase (Homo sapiens) (UniProt P04062). Description: Glucocerebrosidase-p2 (AID 348; in the data active = potency below about 10 µM; also: potency is read from the fitted curve at half-maximal effect). As to conditions: purified GBA, blue fluorogenic substrate, 40 min. The gist of the method:
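Compounds titrated from 0.6 nM upwards against 0.2 nM enzyme in pH 5.9 citric acid/KH2PO4, taurocholate, tween-20; blue fluorogenic substrate 80 uM, 40 min room temperature, stopped and read Ex 365/Em 440 for AC50.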

Assay [13] in a line: AP1 Signaling Pathway (AID 357; active = well fitted curve in either direction with a large enough effect, not every such curve was filed as active; also: % is scaled to controls: 0 for no effect and ±100 for the full control effect). Conditions: ME-180 AP-1-bla reporter, EGF-induced, beta-lactamase ratio, 5 h; at 7.69 µM (top of the series) unless noted. The gist of the method: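 ME-180 cells with beta-lactamase reporter under AP-1 response element, stimulated with EC50 EGF; compounds tested in titration series, 5 h at 37 °C. CCF4 substrate added 2.5 h at room temperature; 460/530 nm emission ratio gave %activity and AC50.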

Assay [14] can be described thus: NFAT Signaling Pathway (AID 444; active = well fitted curve in either direction with a large enough effect, not every such curve was filed as active;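 also: carbachol stimulus at about its EC50 of 1 µM final; % is scaled to controls: 0 for no effect and ±100 for the full control effect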). Conditions: Jurkat NFAT-bla M1, carbachol, beta-lactamase ratio, 5 h; at 7.69 µM (top of the series) unless noted. The gist of the method:
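Jurkat cells with NFAT-driven β-lactamase reporter and co-expressed M1 receptor, stimulated with carbachol (final 1 uM, ~EC50), compound titration, 5 h at 37 °C. CCF4 loaded 1 h at RT; 460/530 nm ratio gave %activity and AC50.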

Assay [15] can be described thus: Stat Signaling Pathway (AID 446; active = well fitted curve in either direction with a large enough effect, not every such curve was filed as active). As to conditions: ME-180 SIE beta-lactamase reporter, IL-6 stimulated, 5 h; at 7.69 µM (top of the series) unless noted. The gist of the method:
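Screening format detects activators and inhibitors alike: ME-180 SIE-bla cells stimulated at 40 pM IL-6 for 5 hrs with compound, then dual-emission beta-lactamase read at 405 nm excitation.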

In assay [16] the target is 3',5'-cyclic-AMP phosphodiesterase 4B (Homo sapiens) (UniProt Q07343). Description: qHTS Assay for Inhibitors of PDE-IV (AID 607; active = well fitted activation curve with a large enough effect in the main read-out, with a control signal flat, not every such curve was filed as active; also: % of control where 0% means no effect). An outline of the steps:
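The readout is membrane depolarisation from a cAMP-sensing CNG channel, detected with a potential dye at ex 535/em 590. Cells were HEK293-derived (endogenous PDE-IV) at 1000 cells/well, titrated up to 22.9 uM final.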

The target in assay [17] is Cytochrome P450 3A4 (Homo sapiens) (UniProt P08684). Description: qHTS Assay for Inhibitors and Substrates of Cytochrome P450 3A4 (AID 884). Also: potency is read from the fitted curve at half-maximal effect; nearly all actives have a fitted effect of over 50% in size. An outline of the steps:
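20 nM human CYP3A4 with 25 uM Luciferin-PPXE (at KM) in 200 mM KPO4, preincubated 10 min with compound; NADPH regeneration started a 60 min RT reaction. Luciferin detected by luminescence, normalized to 57 uM ketoconazole as full inhibition.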

For assay [18] the target is unchanged. Description: qHTS Assay for Activators of Cytochrome P450 3A4 (AID 885). Also: nearly all actives have a fitted effect of over 65% in size. The gist of the method: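 Steps: enzyme/substrate mix dispensed; compound added, 10 min RT; NADPH regeneration solution added, 60 min RT; luciferin detection buffer stops reaction; 20 min later luminescence measured.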
Assay [19] addresses Cytochrome P450 2C19 (Homo sapiens) (UniProt P33261). The assay can be described thus: qHTS Assay for Inhibitors and Substrates of Cytochrome P450 2C19 (AID 899). Also: potency is read from the fitted curve at half-maximal effect; nearly all actives have a fitted effect of over 60% in size. The gist of the method: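 Signal comes from luciferase acting on luciferin released by CYP2C19-mediated hydroxylation of Luciferin-H EGE, 10uM (KM). Assay mix: 5nM enzyme, 50mM KPO4; 60 min at 37C with NADPH regeneration. Data normalized against 57uM ketoconazole.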

The target of assay [20] is Cytochrome P450 2D6 (Homo sapiens) (UniProt P10635). Description: qHTS Assay for Inhibitors and Substrates of Cytochrome P450 2D6 (AID 891). Also: potency is read from the fitted curve at half-maximal effect; nearly all actives have a fitted effect of over 60% in size. The gist of the method:
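Human CYP2D6 (5 nM) with 30 uM Luciferin-ME EGE (at Km) in 100 mM KPO4, compound preincubated 10 min, then NADPH regeneration system for 60 min at room temperature. Luciferin read by luminescence; normalized to 1.43 uM quinidine.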

A number with no mark means an inactive call. Results filed as inconclusive are left out. Activity calls are given as the source filed them. Unless noted, calls follow the shape of the dose curve; as a rule, active = well fitted curve in the direction sought with a large enough effect; inconclusive = small, poorly fitted or top-dose-only effect, or another doubt; inactive = no such curve, though single readings can be large; an effect the other way counts as inactive or inconclusive. Where only a bound is given, the exact number is not on record here.

Sequence of Cytochrome P450 1A2 (Homo sapiens) (P05177 whole entry, looked up): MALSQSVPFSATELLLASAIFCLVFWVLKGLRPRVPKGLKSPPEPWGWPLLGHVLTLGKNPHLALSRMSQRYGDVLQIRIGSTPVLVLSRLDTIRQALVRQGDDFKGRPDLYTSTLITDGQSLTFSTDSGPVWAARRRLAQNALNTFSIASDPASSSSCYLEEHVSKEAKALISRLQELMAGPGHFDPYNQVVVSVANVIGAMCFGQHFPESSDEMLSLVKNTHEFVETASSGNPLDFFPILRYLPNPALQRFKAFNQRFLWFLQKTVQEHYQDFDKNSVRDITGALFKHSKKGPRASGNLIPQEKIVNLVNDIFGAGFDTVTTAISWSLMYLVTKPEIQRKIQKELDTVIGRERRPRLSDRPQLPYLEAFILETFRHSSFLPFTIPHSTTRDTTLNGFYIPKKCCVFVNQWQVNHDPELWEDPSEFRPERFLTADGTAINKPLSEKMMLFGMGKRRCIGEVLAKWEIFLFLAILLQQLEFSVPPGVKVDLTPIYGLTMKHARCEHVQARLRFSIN
Sequence of Cytochrome P450 3A4 (Homo sapiens) (P08684 whole entry, looked up): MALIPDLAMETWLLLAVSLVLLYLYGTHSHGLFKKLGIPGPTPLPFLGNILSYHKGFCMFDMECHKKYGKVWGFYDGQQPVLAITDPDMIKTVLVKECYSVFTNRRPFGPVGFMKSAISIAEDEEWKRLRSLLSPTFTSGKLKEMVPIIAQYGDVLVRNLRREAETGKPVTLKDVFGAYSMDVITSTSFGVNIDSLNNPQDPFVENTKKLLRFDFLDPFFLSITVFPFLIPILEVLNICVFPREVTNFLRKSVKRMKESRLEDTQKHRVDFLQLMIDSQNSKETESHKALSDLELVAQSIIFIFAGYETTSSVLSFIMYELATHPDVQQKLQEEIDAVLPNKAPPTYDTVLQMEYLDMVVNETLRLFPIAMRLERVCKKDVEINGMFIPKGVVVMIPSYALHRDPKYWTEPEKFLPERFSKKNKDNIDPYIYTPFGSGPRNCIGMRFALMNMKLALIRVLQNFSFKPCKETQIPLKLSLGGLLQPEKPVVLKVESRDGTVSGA
Sequence of Ubiquitin carboxyl-terminal hydrolase 1 (Homo sapiens) (O94782 whole entry, looked up): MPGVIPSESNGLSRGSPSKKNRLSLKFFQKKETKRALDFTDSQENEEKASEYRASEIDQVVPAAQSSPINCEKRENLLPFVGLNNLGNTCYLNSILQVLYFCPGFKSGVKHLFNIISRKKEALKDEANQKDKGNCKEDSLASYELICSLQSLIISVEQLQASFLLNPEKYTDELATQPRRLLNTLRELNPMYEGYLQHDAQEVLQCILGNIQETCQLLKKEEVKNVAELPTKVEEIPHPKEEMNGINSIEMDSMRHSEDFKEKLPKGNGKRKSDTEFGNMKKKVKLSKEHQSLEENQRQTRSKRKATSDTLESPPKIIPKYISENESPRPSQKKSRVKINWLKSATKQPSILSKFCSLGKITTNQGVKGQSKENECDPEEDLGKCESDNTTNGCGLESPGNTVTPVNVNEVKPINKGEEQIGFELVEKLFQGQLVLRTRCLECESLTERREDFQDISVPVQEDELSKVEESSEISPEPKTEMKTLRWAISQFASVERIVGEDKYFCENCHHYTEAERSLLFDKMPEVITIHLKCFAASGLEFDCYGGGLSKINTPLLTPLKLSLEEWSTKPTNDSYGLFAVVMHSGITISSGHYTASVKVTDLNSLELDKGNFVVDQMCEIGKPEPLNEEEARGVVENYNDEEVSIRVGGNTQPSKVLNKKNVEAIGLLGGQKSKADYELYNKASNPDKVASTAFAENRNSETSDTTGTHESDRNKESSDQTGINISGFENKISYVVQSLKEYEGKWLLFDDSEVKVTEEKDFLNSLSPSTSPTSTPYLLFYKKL
Sequence of Dual specificity protein kinase CLK4 (Homo sapiens) (Q9HAZ1 whole entry, looked up): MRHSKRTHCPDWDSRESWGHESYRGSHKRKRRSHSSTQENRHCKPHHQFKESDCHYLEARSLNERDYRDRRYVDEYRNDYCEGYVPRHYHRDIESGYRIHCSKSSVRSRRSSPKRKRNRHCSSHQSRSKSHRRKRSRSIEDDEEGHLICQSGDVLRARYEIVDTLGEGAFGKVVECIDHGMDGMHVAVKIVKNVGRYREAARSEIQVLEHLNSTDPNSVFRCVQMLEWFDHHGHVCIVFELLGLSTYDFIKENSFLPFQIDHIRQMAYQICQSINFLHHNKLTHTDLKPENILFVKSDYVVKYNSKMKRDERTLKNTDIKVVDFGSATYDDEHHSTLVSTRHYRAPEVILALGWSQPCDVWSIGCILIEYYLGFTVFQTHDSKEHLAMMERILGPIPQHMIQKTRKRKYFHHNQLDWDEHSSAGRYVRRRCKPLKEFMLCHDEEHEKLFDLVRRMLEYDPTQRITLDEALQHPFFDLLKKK
Sequence of Glucocorticoid receptor (Homo sapiens) (P04150 whole entry, looked up, the tested form may be a part): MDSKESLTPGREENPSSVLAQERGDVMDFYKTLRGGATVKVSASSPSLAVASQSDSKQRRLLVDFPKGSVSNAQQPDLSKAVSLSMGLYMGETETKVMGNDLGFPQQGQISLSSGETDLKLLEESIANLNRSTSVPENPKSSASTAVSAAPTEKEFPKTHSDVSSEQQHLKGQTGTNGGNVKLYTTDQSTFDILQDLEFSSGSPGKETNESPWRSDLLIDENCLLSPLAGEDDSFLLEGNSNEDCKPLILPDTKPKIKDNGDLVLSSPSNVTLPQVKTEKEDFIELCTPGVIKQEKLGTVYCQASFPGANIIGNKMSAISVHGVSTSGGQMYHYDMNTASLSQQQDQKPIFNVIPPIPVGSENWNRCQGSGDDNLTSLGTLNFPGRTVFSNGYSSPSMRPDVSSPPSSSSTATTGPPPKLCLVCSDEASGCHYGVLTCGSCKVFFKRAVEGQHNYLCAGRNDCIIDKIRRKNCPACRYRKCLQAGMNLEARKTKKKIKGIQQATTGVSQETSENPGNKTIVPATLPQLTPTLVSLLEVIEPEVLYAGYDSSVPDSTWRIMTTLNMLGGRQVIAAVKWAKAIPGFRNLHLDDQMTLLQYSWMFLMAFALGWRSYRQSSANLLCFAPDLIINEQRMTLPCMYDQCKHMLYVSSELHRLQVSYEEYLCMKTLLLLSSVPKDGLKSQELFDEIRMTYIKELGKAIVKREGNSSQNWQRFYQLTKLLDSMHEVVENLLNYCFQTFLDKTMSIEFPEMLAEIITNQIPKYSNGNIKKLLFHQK
Sequence of Cytochrome P450 2C19 (Homo sapiens) (P33261 whole entry, looked up): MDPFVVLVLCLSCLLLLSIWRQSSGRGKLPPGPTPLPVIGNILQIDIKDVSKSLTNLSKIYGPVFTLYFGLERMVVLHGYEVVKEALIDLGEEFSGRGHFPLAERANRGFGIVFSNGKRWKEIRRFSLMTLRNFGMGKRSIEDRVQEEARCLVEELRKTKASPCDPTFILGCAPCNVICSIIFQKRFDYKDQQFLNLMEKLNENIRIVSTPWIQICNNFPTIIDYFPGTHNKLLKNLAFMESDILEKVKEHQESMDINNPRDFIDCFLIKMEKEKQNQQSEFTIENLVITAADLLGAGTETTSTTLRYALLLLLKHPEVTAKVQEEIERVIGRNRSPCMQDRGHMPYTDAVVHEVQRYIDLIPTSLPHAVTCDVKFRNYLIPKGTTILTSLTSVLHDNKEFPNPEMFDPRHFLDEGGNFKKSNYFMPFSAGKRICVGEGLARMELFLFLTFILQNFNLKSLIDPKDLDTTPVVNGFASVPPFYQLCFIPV
Sequence of Cytochrome P450 2C9 (Homo sapiens) (P11712 whole entry, looked up): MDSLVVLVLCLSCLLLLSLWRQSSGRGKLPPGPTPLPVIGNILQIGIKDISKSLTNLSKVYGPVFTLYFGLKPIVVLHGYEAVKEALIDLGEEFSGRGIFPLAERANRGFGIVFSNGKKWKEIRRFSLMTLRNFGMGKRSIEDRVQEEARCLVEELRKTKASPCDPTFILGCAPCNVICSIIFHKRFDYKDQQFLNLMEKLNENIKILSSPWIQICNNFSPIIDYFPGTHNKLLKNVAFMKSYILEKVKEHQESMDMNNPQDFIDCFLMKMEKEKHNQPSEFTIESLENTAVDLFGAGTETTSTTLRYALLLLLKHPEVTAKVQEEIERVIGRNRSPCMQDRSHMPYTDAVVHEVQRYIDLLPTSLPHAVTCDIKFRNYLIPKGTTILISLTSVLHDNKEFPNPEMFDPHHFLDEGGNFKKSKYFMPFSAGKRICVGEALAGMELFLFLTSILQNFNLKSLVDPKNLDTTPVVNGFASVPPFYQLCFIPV
Sequence of 3',5'-cyclic-AMP phosphodiesterase 4B (Homo sapiens) (Q07343 whole entry, looked up): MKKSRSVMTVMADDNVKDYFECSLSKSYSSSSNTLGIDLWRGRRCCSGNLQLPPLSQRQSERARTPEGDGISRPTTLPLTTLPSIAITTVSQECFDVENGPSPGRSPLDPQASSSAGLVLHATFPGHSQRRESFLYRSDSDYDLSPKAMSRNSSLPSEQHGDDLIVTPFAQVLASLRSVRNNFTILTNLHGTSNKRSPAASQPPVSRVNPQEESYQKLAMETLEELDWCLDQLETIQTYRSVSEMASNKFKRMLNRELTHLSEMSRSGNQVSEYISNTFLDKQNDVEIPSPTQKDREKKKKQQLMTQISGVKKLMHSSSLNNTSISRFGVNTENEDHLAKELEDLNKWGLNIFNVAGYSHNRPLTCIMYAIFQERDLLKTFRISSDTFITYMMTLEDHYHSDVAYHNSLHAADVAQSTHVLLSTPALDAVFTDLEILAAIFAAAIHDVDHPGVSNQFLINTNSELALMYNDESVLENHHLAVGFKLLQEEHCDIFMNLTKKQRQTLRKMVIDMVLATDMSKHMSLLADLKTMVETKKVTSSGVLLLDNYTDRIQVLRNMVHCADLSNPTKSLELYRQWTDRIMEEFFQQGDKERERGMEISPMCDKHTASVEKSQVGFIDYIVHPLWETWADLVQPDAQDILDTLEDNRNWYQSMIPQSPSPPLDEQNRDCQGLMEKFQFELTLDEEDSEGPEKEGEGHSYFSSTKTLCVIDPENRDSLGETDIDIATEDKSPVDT

Regarding `CCNc1ncc2nc(-c3ccc(OC)cc3)c(=O)n(Cc3ccc(F)cc3)c2n1`, the Potency entry in assay [1], in assay [4], in assay [5], in assay [7], in [8] and in [9] was “inactive” each time. For the same molecule, the Potency entry in assay [10] was “inactive”. Moreover, the Potency in assay [2] is over 9.22 µM; in assay [3], over 46 µM; in [6], 1.26 µM (active). In addition, the outcome in assay [11] was inactive.

On to `CNc1ncncc1-c1ccccc1C(F)(F)F`, for which the Potency in assay [12] was over 11.4 µM; in assay [2] it was over 46 µM; in [3] it was over 46 µM; in assay [17] it was 0.794 µM (active). Moreover, the activity change, negative = inhibition in assay [13] was 2.43%; in [14], 11.4%. The Potency entry in assay [1], in assay [4], in assay [16], in [18], in assay [7] and in assay [8] was “inactive” each time. The Potency result in assay [10] is “inactive”. Besides, the activity, negative = inhibition in assay [15] was 22.6%. Moreover, the result in [11] was inactive.

As for `COc1ccc(CNc2ncncc2-c2ccc(C(=O)N(C)C)cc2)c(OC)c1`, the activity change, negative = inhibition in [13] was -28.8%; in assay [14], 18.9%. The Potency in assay [1] is 15.8 µM (active); in assay [2], over 46 µM; in [3], over 46 µM; in assay [17], 0.501 µM (active). Besides, the activity, negative = inhibition in assay [15] is -21%. The Potency entry in assay [4], in assay [18], in assay [7], in [8], in assay [9] and in [10] was “inactive” throughout. Moreover, the result in [11] was inactive.

Consider `COc1ccc2[nH]cc(CCNc3cc(-c4ccc5c(c4)OCO5)ncn3)c2c1`, for which the activity change, negative = inhibition in assay [14] is 19.3%. The Potency in [2] was over 46 µM; in [3], over 46 µM; in [7], 3.98 µM (active); in [8], 3.16 µM (active); in assay [9] it was 2.51 µM (active). For the same molecule, the Potency entry in [10] is “inactive”. In addition, in assay [11], the result was inactive.

With `COc1cccc(-c2nc(NCc3ccccc3OC)c3ccccc3n2)c1`, the activity change, negative = inhibition in [13] was 9.52%. In addition, the Potency in assay [1] was 0.631 µM (active); in assay [2], over 46 µM; in [3], over 46 µM; in [17], 3.98 µM (active); in [19], 7.94 µM (active). Further, the activity, negative = inhibition in assay [15] is -9.86%. The Potency entry in [4], in assay [18], in assay [7], in assay [8], in assay [9] and in assay [10] was “inactive” throughout. Also, the result in assay [11] was inactive.

In the case of `COc1ccc2[nH]cc(CCNc3ncncc3-c3cccc(NS(C)(=O)=O)c3)c2c1`, the activity change, negative = inhibition in [13] was -19.1%; in assay [14], 15.3%. Besides, the Potency is 12.6 µM (active) in assay [1]; over 46 µM in [2]; over 46 µM in assay [3]; 0.398 µM (active) in assay [5]; 0.398 µM (active) in assay [17]; 3.16 µM (active) in [20]. Also, the Potency in assay [19] was 5.01 µM (active); in assay [7], 25.1 µM (active); in assay [8] it was 35.5 µM (active); in [9], 10 µM (active). For the same molecule, the activity, negative = inhibition in [15] is -18.7%. The Potency result in assay [4], in [16], in assay [18] and in assay [10] was “inactive” each time. Further, the outcome in assay [11] was inactive.
